Bioassay records as filed in PubChem BioAssay.
Most compounds without a hit are left out; they make up all but 19% or so of the library.
KB-3-1 cytotox: KB-3-1 parental cell cytotoxicity. KB-3-1 viability, CellTiter-Glo ATP luminescence, 72 h. Potency, µM (titrated, usually from 46.1 µM), actives largely listed as cytotoxic. actives 1.4% (n = 400,000); note: nearly all actives have a fitted effect of over 60% in size
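Cytotoxicity in the drug-sensitive parental line KB-3-1 was scored as loss of CellTiter-Glo luminescence following 72 h incubation with compound. Values come from curve fitting of normalized concentration-response data.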
KB-V1 MDR tox: KB-V1 MDR subline cytotoxicity; Potency, µM (top dose mostly 46.1 µM), actives largely listed as cytotoxic; KB-V1 MDR cells viability, CellTiter-Glo, 72 h; actives 3.4% (n = 400,000); note: nearly all actives have a fitted effect of over 60% in size
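Luminescent ATP read-out (CellTiter-Glo, 10 min) measures survival of drug-selected KB-V1 MDR cells after 72 h, 37 degrees C compound exposure. Medium: phenol-red-free DMEM, 10% FBS. Values from fitted concentration-response curves.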
HT1080 IDH1KD tx: toxicity to HT-1080 IDH1 knockdown cells (counter line). actives 2% (n = 360,000). Potency, µM (highest dose often 46.1 µM), for the others: at the top dose activity, negative = toxicity, hits mostly cytotoxic. HT-1080 IDH1 knockdown viability, ATP luminescence, 48 h. AID 686971;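 note: 0% = DMSO wells and -100% = cell-free medium wells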
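IDH1KD HT-1080 cells, 750/well, RPMI + 5% FBS; compound pinned after 2 h settling; 48 h, 37 °C; CellTiter-Glo luminescence; % activity normalised to DMSO and no-cell wells; curves fitted, classed by r2 and efficacy.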
TDP1 cell CPT: growth inhibition of DT40 Tdp1-/-;hTDP1 cells with camptothecin (screen for TDP1 inhibitors) | chicken DT40 Tdp1-/-;hTDP1 cells + 20 nM CPT, ATP luminescence, 48 h | Potency, µM (titrated, usually from 46.2 µM), without a hit: at the highest dose activity change, negative = growth inhibition, hits mostly inhibitors | actives 12% (n = 420,000) | AID 686979; note: nearly all actives have a fitted effect of over 55% in size
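Chicken DT40 Tdp1-/- cells stably complemented with human TDP1 were seeded at 400 cells/well in medium containing 20 nM camptothecin, exposed to pin-transferred compounds, and grown at 37 °C for at least 48 hr. Viability was read as ATP luminescence.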
TDP1 cell noCPT: qHTS for Inhibitors of human tyrosyl-DNA phosphodiesterase 1 (TDP1): qHTS in cells in absence of CPT; DT40 Tdp1-/- hTDP1 cells, no CPT, ATP luminescence, 48 h; Potency, µM (titrated, usually from 46.2 µM), for inactives: at the top dose activity change, negative = growth inhibition, most hits filed as inhibitors; actives 15% (n = 420,000); AID 686978, 2013; note: nearly all actives have a fitted effect of over 55% in size
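No-CPT arm: Tdp1-/-;hTDP1 DT40 cells (400/well) plus compounds, incubated ≥48 hr at 37 °C. Readout CellTiter-Glo luminescence.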
HT1080-NT tox: kills 2HG-producing HT-1080-NT fibrosarcoma cells | HT-1080-NT fibrosarcoma viability, CellTiter-Glo ATP luminescence, 48 h | Potency, µM (highest dose often 46.1 µM), inactives show top-dose activity, negative = less viability, actives largely listed as cytotoxic | actives 1.6% (n = 360,000);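 note: NT is the 2HG producing partner of a matched IDH1 knockdown line; 0% = DMSO-treated cells and -100% = media-only wells without cells; nearly all actives have a fitted effect of over 55% in size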
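Fibrosarcoma NT cells, 750 per well in 5% FBS RPMI, were exposed to compound for 48 hours. Viability: CellTiter-Glo luminescence.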
An asterisk follows results filed as active; i = inactive; ? = inconclusive; nt = not tested or not shown; ! = not active in a repeat; [ ] = remark or other dose. Calls come from the whole dose curve; as a rule, active = well fitted curve in the direction sought with a large enough effect; inconclusive = small, poorly fitted or top-dose-only effect, or another doubt; inactive = no such curve, though single readings can be large; an effect the other way counts as inactive or inconclusive. Unless noted, % is set by controls: 0 for no effect and ±100 for the full control effect; potency is the fitted concentration of half-maximal effect.

SMILES	KB-3-1 cytotox	KB-V1 MDR tox	HT1080 IDH1KD tx	TDP1 cell CPT	TDP1 cell noCPT	HT1080-NT tox
CC#CCN1C=C(C(=O)OCC)C(C)N(Cc2ccc(Br)cc2)S1(=O)=O (configuration not stated)	i	i	3%	18µM*	23µM*	-9%
CCCCN(CC)CCCNC(=O)c1cc2cc3ccc(C)cc3nc2o1	i	i	0%	-26%	-29%	-17%
Cn1c(N=NC(=O)c2ccccc2)c(O)c2ccccc21	i	i	-23%	?	23µM*	-23%
CC(=O)OCCNc1cc(SCc2ccco2)c2nonc2c1[N+](=O)[O-]	i	i	?	?	18µM*	-12%
CCOC(=O)[C@]12CCCC=C1N(Cc1cccc3ccccc13)C(=O)[C@H](CC(=O)N1CCN(C(=O)C3CC3)CC1)C2	i	?	1%	?	21µM*	1%
O=C(NCc1ccccc1)C1C(c2ccccc2)=Nc2ccccc2N1C(=O)c1cccnc1 (configuration not stated)	i	?	-10%	1%	-12%	-3%
CN(C)c1ccc(O)c2c1C[C@H]1C[C@H]3[C@H](N(C)C)C(=O)C(C(N)=O)=C(O)[C@@]3(O)C(=O)C1=C2O	nt	nt	nt	6.5µM*	21µM*!	nt
CC(=O)N(Cc1nc2sc(C)c(C)c2c(=O)[nH]1)C1CCCC1	i	?	1%	21µM*	?	-17%
COC(=O)C(C)n1nnc2sc(-c3ccccc3)cc2c1=O (configuration not stated)	i	i	12%	?	18µM*	?
OCC(O)C(O)[C@H](O[C@H]1OC(CO)C(O)C(O)C1O)[C@H](O)CO (some centres not stated)	nt	nt	nt	-3%	3%	nt
CCc1nc2ccc(C(=O)NCCc3c[nH]c4ccccc34)cn2c1N(C=O)CCC(C)C	i	i	-30%	21µM*	16µM*	?
O=C(COc1ccccc1C(=O)Nc1ccccc1)Nc1cccc([N+](=O)[O-])c1	?	i	nt	13µM*	?	nt
CN1C2C=C3C(C#N)=C(N)C(C#N)(C#N)[C@H](c4c(F)cccc4F)[C@H]3C1CC2 (some centres not stated)	i	i	-13%[9.24 µM]	7.3µM*	10µM*	?
CCc1sc(C(C2C(=O)CC(C)(C)CC2=O)C2C(=O)CC(C)(C)CC2=O)cc1[N+](=O)[O-]	i	i	?	4.1µM*	5.2µM*	-2%
COc1ccc(CCN2C(=O)CSC2=Nc2ccc(C)cc2C)cc1OC	?	?	-15%	23µM*	23µM*	-17%
CCOc1ccc(-n2c(SCC(=O)NC(C)CC)nc3n[nH]c(C)c3c2=N)cc1 (configuration not stated)	i	i	?	?	18µM*	?
COc1ccc(C(C)(O)c2nc(-c3ccccc3C)cs2)cc1 (configuration not stated)	4.6µM*	5.2µM*	9.2µM*	6.5µM*	5.8µM*	?
Cc1ccc(C(=O)C(NC(=O)c2ccco2)N2CCOCC2)cc1 (configuration not stated)	i	i	12%	1%	-11%	12%
Cc1ccc(COc2ccc(/C=N/NC(=O)c3nnn(-c4nonc4N)c3COc3ccc(F)cc3)cc2)cc1	?	?	9%	?	?	8%
CCN(CC)S(=O)(=O)c1ccc2c(c1)nc(SCC(=O)N1CCCCCC1)n2-c1ccc(OC)cc1	i	i	-12%	15µM*	23µM*	-2%
CC(=O)c1cccc(NC(=O)c2ccc3c(c2)c(C)c(C)n3Cc2ccc(Cl)cc2)c1	i	i	nt	15µM*	9.2µM*	nt
O=C(CSc1ccccc1)N1CCN(S(=O)(=O)c2ccccc2)CC1	i	i	-3%	10%	-5%	10%
COC(=O)C1(NC(=O)NC2CCCCC2)CCCCC1	i	i	25%	9%	-1%	7%
COc1cccc(Cn2c(=O)cc(C)c3c(C)nn(-c4ccc(C)cc4)c32)c1	i	i	nt	21µM*	18µM*	nt
COc1ccc(-c2cn(-c3ccc(OC)cc3)c3[n+]2-c2ccccc2CC3)cc1	3.7µM*	i	?	0.26µM*	0.21µM*	26µM*
SMILES	KB-3-1 cytotox	KB-V1 MDR tox	HT1080 IDH1KD tx	TDP1 cell CPT	TDP1 cell noCPT	HT1080-NT tox
CCN(CC(=O)NC1CCS(=O)(=O)C1)c1ccc([N+](=O)[O-])cc1C#N (configuration not stated)	i	i	1%	-24%	1%	-4%[9.24 µM]
O=c1[nH][nH]c(-c2ccccc2O)c1C(C[N+](=O)[O-])c1ccc(Cl)cc1Cl (configuration not stated)	i	i	1%	?	?	1%
O=C(CCc1ccccc1)Nc1cccc(S(=O)(=O)N2CCOCC2)c1	i	i	5%	?	?	10%
COc1ccccc1N(CC(=O)NC1CCCC1)S(=O)(=O)c1ccc(C)cc1	i	?	1%	-21%	-22%	1%
O=C(OCCCN=C1NS(=O)(=O)c2ccccc21)C1CC(=O)N(c2ccc(Cl)cc2)C1 (configuration not stated)	i	i	8%	-23%	-27%	4%
O=C(Nc1cc([N+](=O)[O-])ccc1C(=O)Nc1cccnc1)c1ccccc1	i	i	-20%	-7%	-23%	-19%
CC(C)(C)NC(=O)C(C1CC1)n1c(=O)c(-c2ccco2)nc2ccccc21 (configuration not stated)	i	i	-1%	?	16µM*	-1%
O=C(NCc1ccccc1Br)c1cnc2sc(N3CCCCCC3)nn2c1=O	nt	nt	nt	23µM*	4.1µM*	nt
C#Cc1ccc(NC(=O)C2(C)CCN2C(=O)CC(c2ccccc2)c2ccccc2)cc1 (configuration not stated)	?	?	?	16µM*	?	?
CCCc1nnc(NC(=O)Nc2ccccc2OC)s1	i	18µM*	12%	-26%	-24%	2%
Cc1ccc(NC(=O)CN(C)Cc2cccs2)cc1Cl	i	i	18%	?	21µM*	14%
COc1cc(/C=C/c2nc3ccccc3c(=O)[nH]2)cc(OC)c1OC	2.9µM*	i	?	-25%	-16%	?
COc1ccc(-c2c(-c3ccc(O)cc3O)n[nH]c2C(F)(F)F)cc1	i	i	?	?	-25%	?
Cc1c(C(=O)NCc2cccnc2)oc2ccccc12	i	16µM*	-1%	-6%	2%	8%
